Consider 4 compounds from PubChem BioAssay (EPA / NIEHS).

Details in all cases: mRNA level, 48 h; actives raise or lower the signal
Read-out in assay [1]: Bcl-2 (BAX) gene, BAX (gene 581)
As to the kind of experiment: LTEA_HepaRG_BAX: Life Technologies and Expression Analysis (LTEA) Assay for Bcl-2 (BAX) gene using HepaRG (AID 2283470). The essentials:
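HepaRG (human liver), 48 h exposure, duplicate wells. 8-pt curve, half-log from 100 uM, 0.5% DMSO. BAX transcript by TaqMan qRT-PCR; ACTB/GAPDH/POLR2A normalization; gain or loss vs DMSO baseline.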

Read-out in assay [2]: adenosine kinase (ADK) gene, ADK (gene 132)
In words: LTEA_HepaRG_ADK: Life Technologies and Expression Analysis (LTEA) Assay for adenosine kinase (ADK) gene using HepaRG (AID 2283471). The procedure, abridged:
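ADK expression quantified by qRT-PCR, normalised to three housekeeping genes, after 48 h exposure of HepaRG cells to eight concentrations (top 100 uM, half-log steps, duplicate, 0.5% DMSO). Up- or down-regulation fitted relative to vehicle.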

Read-out in assay [3]: Alpha-fetoprotein (AFP) gene, AFP (gene 174)
In words: LTEA_HepaRG_AFP: Life Technologies and Expression Analysis (LTEA) Assay for Alpha-fetoprotein (AFP) gene using HepaRG (AID 2283472). The procedure, abridged: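 HepaRG, single lot; 48 h post-plating -> serum-free induction medium; cpd 8-pt, 100 uM top, half-log, 0.5% DMSO, duplicate, 48 h. RNA -> qRT-PCR AFP, norm ACTB/GAPDH/POLR2A. Bidirectional fit vs DMSO.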

Read-out in assay [4]: Apolipoprotein A-V (APOA5) gene, APOA5 (gene 116519)
As to the kind of experiment: LTEA_HepaRG_APOA5: Life Technologies and Expression Analysis (LTEA) Assay for Apolipoprotein A-V (APOA5) gene using HepaRG (AID 2283474). The essentials:
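Differentiated HepaRG cells in serum-free induction medium, exposed 48 h in duplicate to eight half-log concentrations topping at 100 uM (0.5% DMSO). APOA5 mRNA by Fluidigm TaqMan qRT-PCR, normalized to ACTB, GAPDH and POLR2A; bidirectional fit versus DMSO.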

Read-out in assay [5]: Apoptosis regulator Bcl-2 (Homo sapiens) (UniProt P10415)
As to the kind of experiment: LTEA_HepaRG_BCL2: Life Technologies and Expression Analysis (LTEA) Assay for Bcl-2 gene using HepaRG (AID 2283475). The essentials:
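HepaRG, plated 48 h then switched to serum-free induction medium; dosed 48 h, 8 conc. (max 100 uM, half-log steps), duplicate, 0.5% DMSO. Lysis in RLT, RNA isolated, TaqMan qRT-PCR for BCL2; ACTB/GAPDH/POLR2A normalisation; bidirectional fit vs DMSO.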

Read-out in assay [6]: Bcl-2 (BID) gene, BID (gene 637)
In words: LTEA_HepaRG_BID: Life Technologies and Expression Analysis (LTEA) Assay for Bcl-2 (BID) gene using HepaRG (AID 2283476). The essentials: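 Transcript levels of BID, measured by qRT-PCR and normalized to three housekeeping genes, were fitted bidirectionally against DMSO controls. Cells were HepaRG, dosed 48 h at up to 100 uM.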

Read-out in assay [7]: Caspase-3 (Homo sapiens) (UniProt P42574)
In words: LTEA_HepaRG_CASP3: Life Technologies and Expression Analysis (LTEA) Assay for cysteine-aspartic acid protease (CASP3) using HepaRG (AID 2283477). The essentials: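 Differentiated HepaRG cells, plated 48 h, were treated in duplicate in serum-free induction medium for 48 h with eight half-log concentrations up to 100 uM in 0.5% DMSO. CASP3 mRNA measured by qRT-PCR, normalized to ACTB, GAPDH, POLR2A.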

Read-out in assay [8]: Cytochrome P450 (CYP1A2), CYP1A2 (gene 1544)
As to the kind of experiment: LTEA_HepaRG_CYP1A2: Life Technologies and Expression Analysis (LTEA) Assay for Cytochrome P450 (CYP1A2) using HepaRG (AID 2283479). The essentials: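 Differentiated human HepaRG cells in serum-free induction medium exposed 48 hours in duplicate to 8 half-log concentrations from 100 uM, 0.5% DMSO. CYP1A2 mRNA quantified by qRT-PCR, normalized to ACTB, GAPDH and POLR2A; bidirectional fitting versus DMSO.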

Read-out in assay [9]: cysteine-aspartic acid protease (CASP8), CASP8 (gene 841)
In words: LTEA_HepaRG_CASP8: Life Technologies and Expression Analysis (LTEA) Assay for cysteine-aspartic acid protease (CASP8) using HepaRG (AID 2283480). The essentials: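 Differentiated HepaRG cells in serum-free induction medium, 48 h exposure, eight-point half-log series from 100 uM in 0.5% DMSO, duplicates. CASP8 mRNA by qRT-PCR, normalized to ACTB, GAPDH, POLR2A; bidirectional fit versus DMSO.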

Read-out in assay [10]: Cytochrome P450 (CYP2B6), CYP2B6 (gene 1555)
As to the kind of experiment: LTEA_HepaRG_CYP2B6: Life Technologies and Expression Analysis (LTEA) Assay for Cytochrome P450 (CYP2B6) using HepaRG (AID 2283481). The essentials: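 Differentiated human HepaRG cells in serum-free induction medium, dosed in duplicate for 48 h over 8 half-log concentrations topping at 100 uM (0.5% DMSO). CYP2B6 mRNA measured by TaqMan qRT-PCR, normalized to ACTB, GAPDH, POLR2A; bidirectional fit versus DMSO.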

Read-out in assay [11]: Cytochrome P450 2C19 (Homo sapiens) (UniProt P33261)
In words: LTEA_HepaRG_CYP2C19: Life Technologies and Expression Analysis (LTEA) Assay for CYP2C19 using HepaRG (AID 2283482). The essentials: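 Differentiated HepaRG cells in serum-free induction medium exposed 48 h in duplicate, 8 concentrations from 100 uM by half-log steps in 0.5% DMSO. CYP2C19 mRNA measured by TaqMan qRT-PCR, normalized to ACTB, GAPDH, POLR2A. Bidirectional fit versus DMSO.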

Read-out in assay [12]: CYP2C8 (gene 1558)
In words: LTEA_HepaRG_CYP2C8: Life Technologies and Expression Analysis (LTEA) Assay for CYP2C8 using HepaRG (AID 2283483). The essentials:
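Differentiated HepaRG cells in serum-free induction medium exposed 48 h in duplicate to 8 half-log concentrations from 100 uM in 0.5% DMSO. CYP2C8 mRNA by qRT-PCR normalized to ACTB, GAPDH, POLR2A; bidirectional fit versus DMSO.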

Read-out in assay [13]: CYP2C9 (gene 1559)
As to the kind of experiment: LTEA_HepaRG_CYP2C9: Life Technologies and Expression Analysis (LTEA) Assay for CYP2C9 using HepaRG (AID 2283484). The procedure, abridged:
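Differentiated human HepaRG cells in serum-free induction medium were exposed 48 h to chemicals in 8-point half-log series from 100 uM (0.5% DMSO), in duplicate. CYP2C9 mRNA was measured by qRT-PCR, normalized to ACTB/GAPDH/POLR2A, with bidirectional fitting versus DMSO.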

Read-out in assay [14]: CYP2E1 (gene 1571)
In words: LTEA_HepaRG_CYP2E1: Life Technologies and Expression Analysis (LTEA) Assay for CYP2E1 using HepaRG (AID 2283485). The procedure, abridged: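 Human liver line HepaRG, plated 48 h, then serum-free induction medium + chemical x 48 h; 8-pt CRC from 100 uM, half-log, 0.5% DMSO, n=2. Readout: CYP2E1 mRNA qRT-PCR vs ACTB/GAPDH/POLR2A; bidirectional fit vs DMSO.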

Read-out in assay [15]: CYP4A11 (gene 1579)
In words: LTEA_HepaRG_CYP4A11: Life Technologies and Expression Analysis (LTEA) Assay for CYP4A11 using HepaRG (AID 2283486). The essentials:
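Differentiated HepaRG cells, 48 h after plating, exposed in duplicate for 48 h to 8 half-log concentrations up to 100 uM in 0.5% DMSO in serum-free induction medium. CYP4A11 mRNA measured by TaqMan qRT-PCR, normalized to ACTB, GAPDH and POLR2A.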

Read-out in assay [16]: Cytochrome P450 3A4 (Homo sapiens) (UniProt P08684)
In words: LTEA_HepaRG_CYP3A4: Life Technologies and Expression Analysis (LTEA) Assay for CYP3A4 using HepaRG (AID 2283487). The procedure, abridged: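 Differentiated HepaRG cells, plated 48 h, then dosed 48 h in serum-free induction medium with 0.5% DMSO, 8 half-log concentrations up to 100 uM, duplicate. CYP3A4 mRNA by qRT-PCR, normalized to ACTB/GAPDH/POLR2A; bidirectional fit versus DMSO.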

Read-out in assay [17]: DNA damage-inducible transcript 3 (DDIT3), DDIT3 (gene 1649)
In words: LTEA_HepaRG_DDIT3: Life Technologies and Expression Analysis (LTEA) Assay for DNA damage-inducible transcript 3 (DDIT3) using HepaRG (AID 2283488). The procedure, abridged: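 HepaRG plated 48 h, switched to serum-free induction medium, dosed 48 h (100 uM top, half-log, 8 pts, 0.5% DMSO, n=2); RNA isolated; DDIT3 by qRT-PCR; bidirectional curve fit vs DMSO.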

Read-out in assay [18]: Pro-epidermal growth factor (Homo sapiens) (UniProt P01133)
As to the kind of experiment: LTEA_HepaRG_EGF: Life Technologies and Expression Analysis (LTEA) Assay for Epidermal growth factor (EGF) using HepaRG (AID 2283489). The essentials:
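HepaRG cells (~100,000/well, 48 h pre-culture) exposed in duplicate for 48 h in serum-free induction medium to 8 half-log concentrations up to 100 uM in 0.5% DMSO. EGF mRNA by qRT-PCR, normalized to ACTB/GAPDH/POLR2A; bidirectional fit versus DMSO.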

One may read the AC50 as the midpoint of the concentration-response curve, whichever way the signal moves.

Active and inactive are the calls of the source. How the source made its calls: active means hit-call score of the fitted dose curve at least 0.9, where 1 is the maximum; inactive means score below 0.9.

Caspase-3 (Homo sapiens), sequence (P42574 whole entry, looked up): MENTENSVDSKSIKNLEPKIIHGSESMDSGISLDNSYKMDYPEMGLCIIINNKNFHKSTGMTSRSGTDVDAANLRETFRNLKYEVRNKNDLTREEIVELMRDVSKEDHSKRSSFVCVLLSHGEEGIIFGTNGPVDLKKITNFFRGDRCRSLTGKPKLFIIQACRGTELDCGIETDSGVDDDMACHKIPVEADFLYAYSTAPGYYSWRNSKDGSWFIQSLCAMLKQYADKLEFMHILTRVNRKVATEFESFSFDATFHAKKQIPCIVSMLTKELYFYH
Apoptosis regulator Bcl-2 (Homo sapiens), sequence (P10415 whole entry, looked up): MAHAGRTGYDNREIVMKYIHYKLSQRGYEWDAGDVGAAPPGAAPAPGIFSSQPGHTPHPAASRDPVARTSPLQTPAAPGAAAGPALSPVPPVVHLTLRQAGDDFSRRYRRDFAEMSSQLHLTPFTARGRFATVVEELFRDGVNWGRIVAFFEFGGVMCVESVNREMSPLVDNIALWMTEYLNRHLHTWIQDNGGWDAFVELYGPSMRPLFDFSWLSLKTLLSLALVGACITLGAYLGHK
Cytochrome P450 2C19 (Homo sapiens), sequence (P33261 whole entry, looked up): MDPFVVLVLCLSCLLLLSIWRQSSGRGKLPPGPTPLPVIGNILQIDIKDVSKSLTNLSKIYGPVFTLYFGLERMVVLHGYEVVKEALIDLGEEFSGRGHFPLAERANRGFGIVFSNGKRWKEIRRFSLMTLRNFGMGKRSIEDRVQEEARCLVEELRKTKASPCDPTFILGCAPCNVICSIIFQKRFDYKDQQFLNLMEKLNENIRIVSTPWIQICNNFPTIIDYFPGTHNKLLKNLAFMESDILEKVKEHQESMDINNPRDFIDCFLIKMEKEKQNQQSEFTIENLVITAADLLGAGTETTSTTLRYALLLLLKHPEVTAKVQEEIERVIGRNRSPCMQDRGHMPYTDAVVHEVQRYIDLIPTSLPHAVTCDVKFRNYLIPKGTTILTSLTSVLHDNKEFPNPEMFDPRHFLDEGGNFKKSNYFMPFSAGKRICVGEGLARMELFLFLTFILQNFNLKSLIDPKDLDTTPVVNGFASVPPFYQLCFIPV
Cytochrome P450 3A4 (Homo sapiens), sequence (P08684 whole entry, looked up): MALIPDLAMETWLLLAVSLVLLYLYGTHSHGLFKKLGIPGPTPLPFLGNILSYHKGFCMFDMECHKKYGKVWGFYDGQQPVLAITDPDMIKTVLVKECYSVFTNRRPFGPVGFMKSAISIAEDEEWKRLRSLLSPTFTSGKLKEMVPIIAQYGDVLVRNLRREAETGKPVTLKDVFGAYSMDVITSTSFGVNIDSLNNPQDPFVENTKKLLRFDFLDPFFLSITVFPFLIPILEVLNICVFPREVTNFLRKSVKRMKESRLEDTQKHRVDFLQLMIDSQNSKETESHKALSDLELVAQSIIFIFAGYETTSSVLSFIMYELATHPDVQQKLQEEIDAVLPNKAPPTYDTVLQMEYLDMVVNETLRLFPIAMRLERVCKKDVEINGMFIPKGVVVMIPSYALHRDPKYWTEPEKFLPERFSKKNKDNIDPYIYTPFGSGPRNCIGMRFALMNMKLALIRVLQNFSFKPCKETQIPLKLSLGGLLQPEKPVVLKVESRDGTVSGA

Turning to `c1ccc(C[n+]2cccc3ccccc32)cc1`, the AC50 is 69.4 µM (active) in assay [1]; 35 µM (active) in assay [3]; 31.4 µM (active) in assay [4]; 35.1 µM (active) in assay [5]; 50 µM (active) in [10]; 50 µM (active) in assay [11]. Moreover, the AC50 is 30 µM (active) in [12]; 31 µM (active) in assay [13]; 24.6 µM (active) in assay [14]; 22.3 µM (active) in [15]; 33.4 µM (active) in assay [16]; 30.9 µM (active) in [17]. Besides, the compound was called inactive in assay [2], in assay [6], in assay [7], in [8], in assay [9] and in assay [18].
Take `O=CCCCC=O`: the compound was classed as inactive in assay [1], in assay [2], in assay [3], in [5], in assay [6] and in [7]. The compound was classed as inactive in assay [8], in assay [9], in assay [10], in assay [11], in [12] and in assay [13]. The call in assay [14], in assay [15], in assay [16], in assay [17] and in [18] was inactive.
Turning to `Cc1oc2c(NC(=O)c3c(Cl)cccc3Cl)cccc2c1C(C)(C)O`, the AC50 was 85.9 µM (active) in [1]; 15.8 µM (active) in [3]; 55.3 µM (active) in [5]; 12.7 µM (active) in assay [8]; 32.8 µM (active) in assay [10]; 33.5 µM (active) in [11]. For the same compound, the AC50 in assay [12] was 35.8 µM (active); in assay [13] it was 33.8 µM (active); in assay [14], 39.7 µM (active); in [15] it was 24.6 µM (active); in assay [17] it was 33.2 µM (active). In addition, the call in assay [2], in [6], in assay [7], in assay [9] and in assay [18] was inactive.
On to `Clc1cc(Cl)c2c(c1)N=C1CCCCCN1C2`, for which the call in assay [1], in [2], in assay [5], in assay [6], in [7] and in assay [9] was inactive. The call in assay [11], in assay [13], in assay [15], in assay [17] and in assay [18] was inactive. The AC50 in [3] is 25 µM (active); in [8], 2.21 µM (active); in [10] it was 6.27 µM (active); in [12] it was 6.18 µM (active); in [14], 32.1 µM (active).
